Measured values as given in PubChem BioAssay (Tox21).
Results filed as inconclusive are left out. Activity calls are given as the source filed them. Unless noted, calls come from the whole dose curve; as a rule, active = well fitted curve in the direction sought with a large enough effect in the repeat runs; inconclusive = weak or mixed curves; inactive = no such curve, though single readings can be large; an effect the other way counts as inactive or inconclusive.

Legend:
[1] = qHTS assay to identify small molecule antagonists of the estrogen receptor alpha (ER-alpha) signaling pathway using the BG1 cell line in the presence of 0.1 nM 17-beta-estradiol - cell viability counter screen (AID 1259241); note: nearly all actives have a fitted effect of over 40% in size; note: potency is the fitted concentration of half-maximal effect
Outline: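 Measures cytotoxicity alongside the ER-alpha antagonist readout: VM7Luc4E2 cells, charcoal-stripped serum, 0.1 nM 17beta-estradiol final, 22 hr compound incubation at 37C, CellTiter-Fluor fluorescence.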

[2] = qHTS assay to identify small molecule antagonists of the androgen receptor (AR) signaling pathway using the MDA cell line in the presence of 0.5 nM R1881 - cell viability counter screen (AID 1259242); note: nearly all actives have a fitted effect of over 45% in size; note: potency is the fitted concentration of half-maximal effect
Outline: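 Concentration-response screen of compounds for toxicity in MDA-kb2 reporter cells: 16 hr at 37C with 0.5 nM R1881, endpoint live-cell protease fluorescence measured in the reporter wells.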

[3] = target: Estrogen receptor (Homo sapiens) (UniProt P03372); experiment: qHTS assay to identify small molecule antagonists of the estrogen receptor alpha (ER-alpha) signaling pathway using the BG1 cell line in the presence of 0.1 nM 17-beta-estradiol (AID 1259244); note: nearly all actives have a fitted effect of over 50% in size; note: potency is the fitted concentration of half-maximal effect
Outline: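 Compounds were tested against 0.1 nM (final) 17beta-estradiol in VM7Luc4E2 cells, which express full-length ER-alpha and an ERE-luciferase reporter; luminescence was recorded following 22 h exposure.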

[4] = qHTS assay to identify small molecule phospholipidosis (PLD) inducers (AID 1259344; active = well fitted curve in the direction sought with a large enough effect; an effect the other way counts as inactive or inconclusive)
Outline: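 Read-out is LipidTOX Red fluorescence (ex 595/em 615) imaged in HepG2 cells after 24 h compound exposure at 37 C, with Hoechst nuclear counterstain (ex 352/em 461) allowing per-cell normalisation.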

[5] = qHTS assay to identify small molecule HDAC inhibitors (AID 1259364); note: potency is the fitted concentration of half-maximal effect;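 note: wild-type HCT-116 cells with endogenous class I/II HDAC activity; nearly all actives have a fitted effect of over 45% in size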
Outline: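 Screening used wild-type human colon HCT-116 cells incubated overnight, dosed with compounds for 2 hours, and assayed with a homogeneous luminogenic HDAC I/II reagent for 30 minutes at room temperature.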

[6] = qHTS assay to identify small molecule HDAC inhibitors - cell viability counter screen (AID 1259365); note: series mostly up to about 92 µM; nearly all actives have a fitted effect of over 50% in size
Outline: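 Following a 2hr exposure of overnight-plated wild-type HCT-116 cells to DMSO-delivered compounds, CellTiter-Glo was added and luminescence recorded after 30min at room temperature.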

[7] = qHTS assay to identify small molecule agonists of the sonic hedgehog signaling (Shh) pathway - cell viability counter screen (AID 1259366); note: nearly all actives have a fitted effect of over 50% in size; note: potency is the fitted concentration of half-maximal effect
Outline: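 After a 4hr attachment at 37C, NIH/3T3 cells bearing an integrated Gli1-driven luciferase reporter were dosed with compounds. Treatment lasted 24hr, with the final hour including CellTiter-Fluor for a fluorescence viability measurement.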

[8] = qHTS assay to identify small molecule antagonists of the sonic hedgehog signaling (Shh) pathway - cell viability counter screen (AID 1259367); note: nearly all actives have a fitted effect of over 55% in size; note: potency is the fitted concentration of half-maximal effect
Outline: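 Fluorescence read-out (CellTiter-Fluor, 1 hr at 37C) taken after 23 hr compound treatment of 3T3 Gli1-Luc cells stimulated with conditioned medium. Cells were seeded at 2,000 per well and pre-incubated 4 hr.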

[9] = qHTS assay to identify small molecule agonists of the sonic hedgehog signaling (Shh) pathway (AID 1259368; calls by dose curve; note: nearly all actives have a fitted effect of over 15% in size; note: potency is the fitted concentration of half-maximal effect;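 for activity change: NIH/3T3-derived 3T3Gli1-Luc cells carrying a stable Gli1-driven firefly luciferase reporter; series mostly up to about 92 µM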)
Outline: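 Hedgehog pathway agonism scored by increased firefly luciferase luminescence in 3T3Gli1-Luc cells treated 24 hr at 37 C; detection used a 30 min room-temperature reagent incubation.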

[10] = qHTS assay to identify small molecule antagonists of the sonic hedgehog signaling (Shh) pathway (AID 1259369; calls by dose curve; note: nearly all actives have a fitted effect of over 45% in size; note: potency is the fitted concentration of half-maximal effect)
Outline: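 NIH/3T3 stable Gli1-Luc clone, 2,000 cells/well, 4hr settle; cpd + conditioned medium 24hr; Luc reagent 30min RT; luminescence.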

[11] = target: Estrogen receptor beta (Homo sapiens) (UniProt Q92731); experiment: qHTS assay to identify small molecule agonists of the estrogen receptor beta (ER-beta) signaling pathway (AID 1259377; active = well fitted activation curve with a large enough effect in the signal ratio in the repeat runs, not every such curve was filed as active; the % refers to the signal ratio)
Outline: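 In HEK293T cells bearing a UAS-beta-lactamase reporter under ER-beta control, DMSO-delivered compounds were incubated for 16 hr at 37C. Activity was detected as fluorescence 2 hours after LiveBLAzer B/G FRET substrate addition.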

[12] = qHTS assay to identify small molecule agonists of the androgen receptor (AR) signaling pathway in the presence of an antagonist - cell viability counter screen (AID 1259379); note: nearly all actives have a fitted effect of over 25% in size; note: potency is the fitted concentration of half-maximal effect
Outline: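 MDA-kb2 viability measured by CellTiter-Fluor fluorescence in the same wells as the luciferase signal; nilutamide 3.0uM final; 15-point compound titration; 16 hr at 37C.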

[13] = qHTS assay to identify small molecule agonists of the estrogen receptor beta (ER-beta) signaling pathway - cell viability counter screen (AID 1259380); note: nearly all actives have a fitted effect of over 30% in size; note: potency is the fitted concentration of half-maximal effect
Outline: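 Measured: luminescence from CellTiter-Glo after 30 min at room temperature, added to wells already read for the LiveBLAzer FRET reporter (2 hr substrate); ER-beta-UAS-bla HEK293T cells had 16 hr compound treatment at 37C, 5% CO2.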

[14] = qHTS assay to identify small molecule antagonists of the estrogen receptor beta (ER-beta) signaling pathway - cell viability counter screen (AID 1259382); note: nearly all actives have a fitted effect of over 55% in size; note: potency is the fitted concentration of half-maximal effect
Outline: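 Readout: luminescence, CellTiter-Glo, same wells as bla assay. System: ER-beta-UAS-bla GripTite HEK293T, 2% charcoal-stripped FBS. Exposure: compounds plus 1nM 17-beta-estradiol, 16 hr, 37C.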

[15] = target: Estrogen receptor (Homo sapiens) (UniProt P03372); experiment: qHTS assay to identify small molecule agonists of the estrogen receptor alpha (ER-alpha) signaling pathway in the presence of an antagonist (AID 1259383; calls by dose curve; note: top concentration of the series differs between compounds; nearly all actives have a fitted effect of over 15% in size)
Outline: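 Quantitative HTS confirmation: compounds titrated at 15 concentrations onto estrogen-deprived VM7Luc4E2 cells carrying a four-ERE luciferase construct, with ICI-182,780 present at 10.0nM final. Signal is luminescence after 22hr exposure.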

[16] = qHTS assay to identify small molecule agonists or antagonists of the thyroid stimulating hormone receptor (TSHR) signaling pathway - wild type cell line counter screen (AID 1259384; calls by dose curve)
Outline: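 Wild-type Hek293 cells, 800/well, 18 h at 37C, then compound with Ro20-1724 for 30 min RT. cAMP by HTRF (cAMP-d2/anti-cAMP cryptate), 1 h RT, fluorescence read. 15 concentrations, triplicates.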

[17] = target: Thyrotropin receptor (Homo sapiens) (UniProt P16473); experiment: qHTS assay to identify small molecule antagonists of the thyroid stimulating hormone receptor (TSHR) signaling pathway (AID 1259385; calls by dose curve; note: nearly all actives have a fitted effect of over 20% in size; note: potency is the fitted concentration of half-maximal effect)
Outline: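 TSHR-HEK293 cells (800/well) plated 18 h, then compounds with Ro20-1724 and TSH at 1.5 ng/mL final, 30 min at room temperature. cAMP quantified by HTRF (cAMP-d2/anti-cAMP-cryptate, 1 h); 15 concentrations in triplicate.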

[18] = target: Androgen receptor (Homo sapiens) (UniProt P10275); experiment: qHTS assay to identify small molecule antagonists of the androgen receptor (AR) signaling pathway using the MDA cell line in the presence of 0.5 nM R1881 (AID 1259243); note: nearly all actives have a fitted effect of over 50% in size; note: potency is the fitted concentration of half-maximal effect
Outline: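 With R1881 held at 0.5 nM (final), compound effects on MMTV-luciferase expression in MDA-kb2 cells were scored by luminescence after a 16 hr, 37C incubation.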

[19] = target: Estrogen receptor beta (Homo sapiens) (UniProt Q92731); experiment: qHTS assay to identify small molecule antagonists of the estrogen receptor beta (ER-beta) signaling pathway (AID 1259378; active = well fitted inhibition curve with a large enough effect in the signal ratio in the repeat runs, not every such curve was filed as active; the % refers to the signal ratio; note: potency is the fitted concentration of half-maximal effect)
Outline: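 ER-beta-UAS-bla HEK293T cells in 2% charcoal-stripped FBS medium treated with compound plus 1nM final 17-beta-estradiol for 16 hr at 37C. Beta-lactamase reporter read by FRET substrate fluorescence after 2 hours at room temperature.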

[20] = target: Androgen receptor (Homo sapiens) (UniProt P10275); experiment: qHTS assay to identify small molecule agonists of the androgen receptor (AR) signaling pathway in the presence of an antagonist (AID 1259381; calls by dose curve; note: nearly all actives have a fitted effect of over 15% in size)
Outline: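 Luminescent ONE-Glo read, 30min at room temperature, follows 16hr compound exposure (15 concentrations) of MDA-kb2 cells at 37C, 0% CO2, with nilutamide added at 3.0uM final.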
% is set by controls: 0 for no effect and ±100 for the full control effect.

Chain of Estrogen receptor beta (Homo sapiens) (Q92731 whole entry, looked up): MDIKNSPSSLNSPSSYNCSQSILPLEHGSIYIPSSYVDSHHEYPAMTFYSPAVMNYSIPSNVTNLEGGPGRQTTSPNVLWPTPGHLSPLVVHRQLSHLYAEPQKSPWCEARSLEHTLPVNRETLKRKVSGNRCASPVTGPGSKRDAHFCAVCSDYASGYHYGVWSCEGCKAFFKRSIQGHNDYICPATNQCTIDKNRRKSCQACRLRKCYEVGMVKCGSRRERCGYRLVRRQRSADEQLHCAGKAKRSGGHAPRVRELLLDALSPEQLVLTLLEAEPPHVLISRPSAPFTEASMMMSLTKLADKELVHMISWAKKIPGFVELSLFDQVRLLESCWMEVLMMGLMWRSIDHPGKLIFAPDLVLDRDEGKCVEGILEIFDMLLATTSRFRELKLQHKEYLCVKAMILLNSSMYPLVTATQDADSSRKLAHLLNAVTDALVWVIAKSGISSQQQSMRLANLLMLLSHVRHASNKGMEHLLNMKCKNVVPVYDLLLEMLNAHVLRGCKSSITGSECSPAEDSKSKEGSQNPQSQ
Chain of Thyrotropin receptor (Homo sapiens) (P16473 whole entry, looked up): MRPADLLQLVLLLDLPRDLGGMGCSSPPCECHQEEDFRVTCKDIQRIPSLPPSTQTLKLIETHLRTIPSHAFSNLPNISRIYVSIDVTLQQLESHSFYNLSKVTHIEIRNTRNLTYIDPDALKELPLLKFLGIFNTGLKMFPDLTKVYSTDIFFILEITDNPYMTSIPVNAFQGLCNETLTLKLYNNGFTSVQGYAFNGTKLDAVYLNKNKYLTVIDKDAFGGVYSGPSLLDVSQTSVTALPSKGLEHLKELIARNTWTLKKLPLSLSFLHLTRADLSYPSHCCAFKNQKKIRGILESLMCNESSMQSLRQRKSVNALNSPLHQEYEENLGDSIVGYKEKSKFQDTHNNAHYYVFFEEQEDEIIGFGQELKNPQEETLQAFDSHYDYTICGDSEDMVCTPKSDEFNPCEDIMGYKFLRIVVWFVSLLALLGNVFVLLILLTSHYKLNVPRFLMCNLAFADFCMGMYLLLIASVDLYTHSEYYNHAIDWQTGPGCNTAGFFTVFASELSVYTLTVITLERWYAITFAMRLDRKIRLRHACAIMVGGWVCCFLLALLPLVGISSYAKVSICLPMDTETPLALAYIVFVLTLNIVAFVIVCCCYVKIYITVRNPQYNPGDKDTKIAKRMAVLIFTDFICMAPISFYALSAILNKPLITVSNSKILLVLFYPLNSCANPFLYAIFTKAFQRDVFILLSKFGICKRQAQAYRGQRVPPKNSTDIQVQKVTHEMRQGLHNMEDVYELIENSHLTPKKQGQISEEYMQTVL
Chain of Estrogen receptor (Homo sapiens) (P03372 whole entry, looked up): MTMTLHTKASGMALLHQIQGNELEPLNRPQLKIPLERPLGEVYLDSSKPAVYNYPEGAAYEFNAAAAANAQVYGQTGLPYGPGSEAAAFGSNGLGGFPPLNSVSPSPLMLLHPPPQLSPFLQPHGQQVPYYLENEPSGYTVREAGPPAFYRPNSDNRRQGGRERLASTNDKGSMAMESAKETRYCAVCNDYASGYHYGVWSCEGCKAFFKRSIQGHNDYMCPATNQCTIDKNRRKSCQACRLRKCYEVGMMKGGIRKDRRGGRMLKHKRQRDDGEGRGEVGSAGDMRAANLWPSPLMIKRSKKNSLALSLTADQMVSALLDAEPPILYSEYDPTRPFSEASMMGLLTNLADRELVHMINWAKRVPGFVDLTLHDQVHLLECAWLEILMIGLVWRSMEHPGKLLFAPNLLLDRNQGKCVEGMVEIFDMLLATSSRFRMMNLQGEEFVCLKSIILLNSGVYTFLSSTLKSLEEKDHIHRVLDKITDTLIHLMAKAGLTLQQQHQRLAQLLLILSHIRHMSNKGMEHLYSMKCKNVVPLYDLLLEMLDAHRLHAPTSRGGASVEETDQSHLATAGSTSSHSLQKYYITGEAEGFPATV
Chain of Androgen receptor (Homo sapiens) (P10275 whole entry, looked up): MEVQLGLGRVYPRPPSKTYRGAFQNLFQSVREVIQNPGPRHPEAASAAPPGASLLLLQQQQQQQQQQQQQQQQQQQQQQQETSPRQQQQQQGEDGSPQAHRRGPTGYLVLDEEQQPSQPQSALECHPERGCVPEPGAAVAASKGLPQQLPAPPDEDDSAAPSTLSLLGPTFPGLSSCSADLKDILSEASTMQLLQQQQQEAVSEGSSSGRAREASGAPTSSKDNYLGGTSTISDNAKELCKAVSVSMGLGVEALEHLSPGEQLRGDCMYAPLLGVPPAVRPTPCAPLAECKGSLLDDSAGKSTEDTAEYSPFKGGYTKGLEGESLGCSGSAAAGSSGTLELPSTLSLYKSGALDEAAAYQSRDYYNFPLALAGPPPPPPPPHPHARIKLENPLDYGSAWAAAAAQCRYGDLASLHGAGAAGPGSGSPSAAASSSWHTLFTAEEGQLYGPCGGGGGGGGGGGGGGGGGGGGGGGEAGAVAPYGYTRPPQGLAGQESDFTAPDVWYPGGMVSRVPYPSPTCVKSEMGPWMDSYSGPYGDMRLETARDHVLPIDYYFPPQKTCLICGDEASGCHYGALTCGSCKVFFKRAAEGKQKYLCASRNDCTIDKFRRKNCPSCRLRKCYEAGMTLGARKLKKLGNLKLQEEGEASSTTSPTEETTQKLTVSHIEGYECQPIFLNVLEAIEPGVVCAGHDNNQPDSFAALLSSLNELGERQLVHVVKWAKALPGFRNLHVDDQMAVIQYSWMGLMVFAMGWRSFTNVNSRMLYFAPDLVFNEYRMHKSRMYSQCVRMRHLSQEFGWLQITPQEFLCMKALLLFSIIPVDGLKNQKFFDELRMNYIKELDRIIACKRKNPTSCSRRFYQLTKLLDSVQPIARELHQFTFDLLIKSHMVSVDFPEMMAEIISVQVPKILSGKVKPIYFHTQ

CCCCCCC[N+](CC)(CC)CCCCc1ccc(Cl)cc1
active: Potency [1] 26.6 µM | Potency [2] 6.68 µM | Potency [3] 11.9 µM | Potency [10] 0.168 µM | Potency [12] 5.96 µM | Potency [13] 9.44 µM
inactive: Potency [4] | Potency [5] | Potency [6] | Potency [7] | Potency [8] | Potency [9] | Potency [11] | Potency [14] | Potency [15] | outcome [16] | Potency [17]

[O-][n+]1ccccc1SSc1cccc[n+]1[O-]
active: Potency [1] 0.411 µM | Potency [2] 0.326 µM | Potency [18] 0.291 µM | Potency [3] 0.13 µM | Potency [5] 1.83 µM | Potency [7] 0.13 µM | Potency [8] 0.291 µM | Potency [10] 0.164 µM | Potency [14] 0.13 µM
inactive: Potency [4] | activity change [9] -7.63% [at 18.9 µM, active compounds read high] | activation [15] 3.22% [at 19 µM] | cAMP activity change [16] 5.78% [at 18.9 µM]

CC(=O)SC[C@@H](Cc1ccccc1)C(=O)NCC(=O)OCc1ccccc1
active: Potency [17] 23.7 µM
inactive: Potency [1] | Potency [2] | Potency [3] | Potency [4] | Potency [5] | Potency [6] | Potency [7] | Potency [8] | Potency [9] | Potency [10] | Potency [11] | Potency [19] | Potency [12] | Potency [13] | Potency [14] | Potency [15] | outcome [16]

Cc1cc(C2CCCCC2)n(O)c(=O)c1
inactive: Potency [2] | Potency [4] | Potency [5] | Potency [6] | Potency [9] | Potency [15] | outcome [16] | Potency [17]
active: Potency [1] 11.9 µM | Potency [3] 6.68 µM | Potency [8] 15 µM | Potency [10] 1.19 µM

Cc1ccc(-n2nc(C(C)(C)C)cc2NC(=O)Nc2ccc(OCCN3CCOCC3)c3ccccc23)cc1
active: Potency [19] 26.6 µM
inactive: Potency [1] | Potency [2] | Potency [3] | Potency [4] | Potency [5] | Potency [6] | Potency [7] | Potency [8] | Potency [9] | Potency [10] | Potency [11] | Potency [12] | Potency [15] | outcome [16] | Potency [17]

CC(C)C(C)(C)C(C)(C)C(C)(C)S
inactive: Potency [1] | Potency [2] | Potency [18] | Potency [3] | Potency [4] | Potency [5] | Potency [6] | Potency [7] | Potency [8] | Potency [9] | Potency [11] | Potency [19] | Potency [12] | Potency [13] | Potency [14] | Potency [15] | outcome [16]

COc1ccc(C(=O)/C(Br)=C\C(=O)O)cc1
inactive: Potency [1] | Potency [2] | Potency [3] | Potency [4] | Potency [5] | Potency [6] | Potency [13] | Potency [20] | Potency [15] | outcome [16]
active: Potency [9] 17.2 µM | Potency [10] 3.86 µM

O=C(Nc1cccc([N+](=O)[O-])c1)c1cc2ccccc2cc1O
active: Potency [2] 6.86 µM | Potency [18] 5.45 µM | Potency [3] 5.45 µM | Potency [5] 1.54 µM | Potency [12] 3.86 µM | Potency [14] 0.77 µM
inactive: Potency [1] | Potency [6] | Potency [7] | Potency [9] | Potency [15] | outcome [16] | Potency [17]

O=[N+]([O-])c1ccccc1Nc1ccccc1
inactive: Potency [1] | Potency [2] | Potency [3] | Potency [5] | Potency [6] | Potency [7] | Potency [8] | Potency [9] | Potency [10] | Potency [11] | Potency [19] | Potency [12] | Potency [13] | Potency [14] | Potency [15] | outcome [16]

Cc1cccc(N(C)C(=S)Oc2ccc3c(c2)C2CCC3C2)c1 (stereo unspecified)
inactive: Potency [1] | Potency [2] | Potency [3] | Potency [5] | Potency [7] | Potency [8] | Potency [9] | Potency [10] | Potency [11] | Potency [19] | Potency [12] | Potency [13] | Potency [14] | Potency [15] | outcome [16]

NNC(=O)c1cccc(C(=O)NN)c1
inactive: Potency [1] | Potency [2] | Potency [3] | Potency [5] | Potency [6] | Potency [7] | Potency [8] | Potency [9] | Potency [10] | Potency [12] | Potency [20] | Potency [14] | Potency [15]

O=C1CCCCCN1SSN1CCCCCC1=O
active: Potency [7] 19.3 µM | Potency [8] 54.5 µM | Potency [10] 9.69 µM
inactive: Potency [1] | Potency [2] | Potency [3] | Potency [5] | Potency [9] | Potency [11] | Potency [12] | Potency [15] | Potency [17]

N#CC1(c2ccc(F)cc2)CCC(=O)CC1
inactive: Potency [1] | Potency [2] | Potency [3] | Potency [5] | Potency [6] | Potency [7] | Potency [8] | Potency [9] | Potency [10] | Potency [11] | Potency [19] | Potency [12] | Potency [13] | Potency [20] | Potency [14] | Potency [15] | outcome [16] | Potency [17]

Cc1cccc2c1cc1ccc3cccc4ccc2c1c34
inactive: Potency [1] | Potency [2] | Potency [3] | Potency [5] | Potency [6] | Potency [7] | Potency [8] | Potency [9] | Potency [10] | Potency [15]

CCCC(C)c1ccccc1O (stereo unspecified)
inactive: Potency [1] | Potency [2] | Potency [3] | Potency [5] | Potency [6] | Potency [9] | Potency [11] | Potency [19] | Potency [12] | Potency [13] | Potency [14] | Potency [15] | outcome [16] | Potency [17]
